Compound activity from PubChem.
Only some compounds are listed: those with a hit (about 6.7% of all), similar ones and a draw of the others.
C diff growth: blocks growth of Clostridium difficile. Clostridium difficile clinical isolate growth, OD600, 24 h; hits give low values. growth activity, negative = inhibition, % at 16 µg/mL (by protocol). 86,000 compounds, 0.25% hits;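 active means mean growth activity at or below -80% and every replicate also at or below -80%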;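 further: 0% = DMSO wells and -100% = levofloxacin 16 µg/mL wells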
T cruzi growth: blocks T. cruzi growth in NIH3T3 culture; T. cruzi beta-gal in NIH3T3, GalScreen luminescence, 90 h; inhibition, % at 8.34 µM; 77,000 compounds, 5.9% hits; AID 624255;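 active means mean inhibition above about 93%, with at least 55% of replicates each passing it, limit read from the data, passing the limit was not always enough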
Pf Dd2 growth: P. falciparum Dd2 growth inhibition; SYBR Green, 72 h; hits give low values; 94,000 compounds, 2.3% hits; activity change, % at 10 µM; in the data active means activity change below about -80%
* marks the source's active call; other numbers are inactive results; / = not tested or not shown.

SMILES	C diff growth	T cruzi growth	Pf Dd2 growth
C[C@H](CO)N1C[C@H](C)[C@H](CN(C)CC2CC2)OCCCC[C@H](C)Oc2ccc(NC(=O)Cc3ccccc3)cc2C1=O	-2	74	-27
C[C@@H]1CN([C@H](C)CO)C(=O)c2cc(NC(=O)Nc3ccccc3)ccc2O[C@@H](C)CCCCO[C@@H]1CN(C)Cc1ccc(C(F)(F)F)cc1	-1	82	-85*
O=C(C[C@@H]1CC[C@@H]2[C@H](COC[C@@H](O)CN2S(=O)(=O)c2ccc(Cl)cc2)O1)NCCN1CCCCC1	8	/	-15
C[C@@H]1CN([C@H](C)CO)C(=O)c2cc(NC(=O)c3ccccc3)ccc2O[C@@H](C)CCCCO[C@@H]1CN(C)Cc1ccc(C(F)(F)F)cc1	20	69	-58
CCCNC(=O)Nc1ccc2c(c1)C(=O)N(C)[C@@H]1CC[C@@H](CC(=O)OC)O[C@@H]1CO2	-2	4	5
COc1ccc(C#Cc2ccc3c(c2)[C@@H]2[C@@H](CCN2C(C)=O)[C@@H](CO)N3)cc1	-15	23	-5
CO[C@@H]1CN(C)C(=O)c2ccc(NC(=O)Nc3cc(Cl)cc(Cl)c3)cc2OC[C@H](C)NC[C@@H]1C	-100*	-3	-21
O=C(CCN1CCCCC1)N[C@H]1CC[C@@H](CCNS(=O)(=O)c2ccc(Cl)cc2)O[C@H]1CO	-2	-6	-8
C[C@@H]1CN([C@H](C)CO)C(=O)Cc2cc(NC(=O)Cc3ccccc3)ccc2O[C@H]1CN(C)S(=O)(=O)c1cn(C)cn1	7	11	8
COc1ccc(C#Cc2ccc([C@H]3[C@H](CO)N4CCCCN(C(=O)Nc5cccc(F)c5)C[C@@H]34)cc2)cc1	-79	72	-64
C[C@@H]1CN([C@H](C)CO)C(=O)c2cccc(NC(=O)c3nc4ccccc4s3)c2O[C@H]1CN(C)C(=O)NC1CCCCC1	/	-60	-89*
CC(C)CNC[C@@H]1[C@@H](c2ccccc2)[C@@H](CO)N1Cc1ccc(F)cc1	20	/	-91*
O=C(NCc1ccccc1)[C@@H]1[C@@H](CO)[C@@H]2Cn3c(cccc3=O)[C@@H]2N1C(=O)C1CC1	-4	4	5
Cc1ccc(-c2ccc(C3[C@H]4CNC[C@@H]3N4Cc3ccccc3F)cc2)cc1 (stereo partly drawn)	17	/	17
COc1ccc2c3c([nH]c2c1)[C@@H](CO)N(C(=O)c1ccncc1)CC31CN(Cc2cccnc2)C1	/	/	45
C[C@@H]1CN([C@@H](C)CO)C(=O)c2c(c3ccccc3n2C)-c2ccccc2CO[C@H]1CN(C)S(=O)(=O)c1ccc(F)cc1	/	70	-54
COc1ccc(S(=O)(=O)N(C)C[C@H]2OCCCC[C@H](C)Oc3ccc(NS(=O)(=O)c4cccs4)cc3C(=O)N([C@@H](C)CO)C[C@H]2C)cc1	-4	64	-83*
COc1ccc2c3c(n(C)c2c1)[C@H](CO)N(C(=O)c1ccc(F)cc1)CC31CCN(CC2CC2)CC1	/	/	14
CCCC#Cc1ccc([C@@H]2[C@H]3CN(CC4CCOCC4)CCCCN3[C@H]2CO)cc1	7	77	-31
C[C@@H]1CN([C@@H](C)CO)C(=O)c2cc(NC(=O)Nc3ccc(C(F)(F)F)cc3)ccc2O[C@@H](C)CCCCO[C@@H]1CN(C)CC1CCCCC1	-12	100*	-49
C[C@@H]1CN([C@@H](C)CO)C(=O)c2cccc(NC(=O)C3CCOCC3)c2O[C@H]1CN(C)Cc1ccc(-c2ccccc2)cc1	-3	56	-84*
C[C@@H]1CN([C@@H](C)CO)C(=O)c2cc(NC(=O)CCN3CCOCC3)ccc2O[C@H]1CN(C)C(=O)Nc1ccccc1	9	/	9
CN1CCN(C(=O)C[C@@H]2C[C@@H]3c4cc(NC(=O)C5CCOCC5)ccc4O[C@@H]3[C@H](CO)O2)CC1	-3	-21	-7
CN(C)CC(=O)N[C@@H]1CC[C@H](CCNC(=O)C2CCCC2)O[C@@H]1CO	0	/	24
CO[C@@H]1CN(C)C(=O)c2cc(NC(=O)Nc3cc(F)ccc3F)ccc2OC[C@@H](C)N(C(=O)c2ccccn2)C[C@H]1C	-2	37	45
C[C@H]1CN([C@@H](C)CO)C(=O)c2cc(NC(=O)Nc3ccc(C(F)(F)F)cc3)ccc2O[C@H]1CN(C)Cc1ccncc1	7	/	7
CNC[C@@H]1Oc2cc(C#Cc3ccncc3)ccc2S(=O)(=O)N([C@@H](C)CO)C[C@H]1C	/	/	24
CO[C@@H]1CN(C)C(=O)c2cc(NC(=O)Nc3ccccc3F)ccc2OC[C@@H](C)N(Cc2ccccc2C(=O)O)C[C@H]1C	/	/	40
C[C@H]1CN([C@@H](C)CO)C(=O)c2cc(NC(=O)Cc3cn(C)c4ccccc34)ccc2O[C@H]1CN(C)S(=O)(=O)c1ccccc1	4	80	-91*
CN(C)CC(=O)N[C@H]1CC[C@H](CCNC(=O)C2CCCCC2)O[C@@H]1CO	-3	/	9
